Inconclusive results are not listed. Unmarked numbers belong to inactive results. Calls come from the whole dose curve; as a rule, active = well fitted cell-killing curve with a large enough effect in the repeat runs; inconclusive = weak or mixed curves, or effect the other way; inactive = no such curve, though single readings can be large or run the other way.
assay: qHTS assay to identify aromatase inhibitors - cell viability counter screen (AID 743084); conditions: MCF-7 aro ERE viability, CellTiter-Fluor, 24 h; series mostly up to 70.3 µM; activity change, negative = cytotoxicity: at the top concentration;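 note: cells stimulated with testosterone during compound exposure; nearly all actives have a fitted effect of over 55% in size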
% is set by controls: 0 for no effect and ±100 for the full control effect.

| SMILES | activity change, negative = cytotoxicity |
| --- | --- |
| Cc1ccc(OC(=O)CC(C)C)cc1 | -25.7% |
| CCO/C=C1\N=C(c2ccccc2)OC1=O | -14.1% |
| CCCCCCCCCCCCCCCCN(C)C | 0.21% [at 8.47 µM] |
| CC[C@@]1(c2ccccc2)NC(=O)N(C)C1=O | -0.77% |
| O=C(O)P(=O)(O)O | 13.1% |
| CC1(C)S[C@@H]2[C@H](NC(=O)Cc3ccccc3)C(=O)N2[C@H]1C(=O)O (tested in a mixture with another compound) | 0.88% |
| CC(CC(=O)Cl)CC(C)(C)C (stereo not drawn) | -3.68% [at 95 µM] |
| Cc1ccc(S(=O)(=O)NC(=O)NN2CC3CCCC3C2)cc1 (stereo not drawn) | 5.08% [at 32.5 µM] |
| Cc1ccc2cccnc2c1 | -5.27% |
| CCCC(=O)CC | 10.2% [at 95 µM] |
| CN(C)CCCN(C)C | 2.06% [at 8.47 µM] |
| O=Cc1ccc(C(=O)O)cc1 | 3.7% [at 95 µM] |
| c1cc2ccc3ccc4ccc5cccc6c(c1)c2c3c4c56 | 7.94% [at 3.79 µM] |
| CC1(C)C(=O)C(C)(C)C1=O | 0.079% |
| C=C(C)C(=O)OCCCC | -2.13% [at 95 µM] |
| CCCCN1C(=O)c2ccccc2C1=O | 7.47% [at 95 µM] |
| C[C@@H]1CC[C@@]2(OC1)O[C@H]1C[C@H]3[C@@H]4CC[C@H]5C[C@@H](O)CC[C@]5(C)[C@H]4CC(=O)[C@]3(C)[C@H]1[C@@H]2C | 7.12% [at 32.5 µM] |
| CCOCCOCCOC(C)=O | 15.2% [at 95 µM] |
| CC(O)CCCCn1c(=O)c2c(ncn2C)n(C)c1=O (stereo not drawn) | 0.47% |

| SMILES | activity change, negative = cytotoxicity |
| --- | --- |
| CCOC(=O)CC | 17.1% |
| c1coc(Cn2cccc2)c1 | 10.5% |
| C=COCCCCO | -2.25% |
| CC/C=C\CCCCCCCCCCOC(C)=O | -0.0466% |
| CCCCCCCCS(=O)(=O)O | 15.6% [at 95 µM] |
| CN1C(CCl)Nc2cc(Cl)c(S(N)(=O)=O)cc2S1(=O)=O (stereo not drawn) | -0.346% |
| CC(=O)SCC(CC(=O)c1ccc(C)cc1)C(=O)O (stereo not drawn) | 2.22% |
| CN(C)c1ccncc1 | 11.8% |
| O=S(=O)(O)CC(O)CCl (stereo not drawn) | -2.3% |
| N[C@H]1C(O)O[C@H](CO)[C@@H](O)[C@@H]1O (stereo partly drawn) | 6.28% |
| C=CCN1CCc2nc(N)sc2CC1 | -8.48% |
| Cc1ccc(O)c([N+](=O)[O-])c1 | 18.6% [at 95 µM] |
| OCCC(F)(F)C(F)(F)C(F)(F)C(F)(F)C(F)(F)C(F)(F)F | 15.3% |
| CN(C)c1cc(NC(=O)CNC(C)(C)C)c(O)c2c1C[C@H]1C[C@H]3[C@H](N(C)C)C(=O)C(C(N)=O)=C(O)[C@@]3(O)C(=O)C1=C2O | -12.4% |
| CNCCc1ccccn1 | 0.412% [at 32.5 µM] |
| Cc1ccccc1OCC(=O)O | 14.8% |
| CCOc1ccccc1OCCN[C@H](C)Cc1ccc(OC)c(S(N)(=O)=O)c1 | -0.115% |
| CCC(C)SSC(C)CC (stereo not drawn) | 4.51% |
| CC1(C)CC(N)CC(C)(C)N1 | -2.83% |

Reference: PubChem BioAssay (Tox21)
